Assay results taken from PubChem BioAssay (Tox21).
Inconclusive results are not listed. Active and inactive are the calls of the source. Unless noted, calls come from the whole dose curve; as a rule, active = well fitted curve in the direction sought with a large enough effect in the repeat runs; inconclusive = weak or mixed curves; inactive = no such curve, though single readings can be large; an effect the other way counts as inactive or inconclusive.

Columns and labels:
[1] = qHTS assay to identify small molecule antagonists of the estrogen related receptor (ERR) signaling pathway - cell viability counter screen (AID 1224818);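 note: viability measured after 17.5 h of compound exposure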
In short: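 After a 6 h pre-incubation, ERR cells were dosed by pin tool with compounds, positive/negative controls or DMSO alone. Following 17.5 h at 37 C and 30 min with CellTiter-Fluor, fluorescence was recorded.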

[2] = qHTS assay to identify small molecule antagonists of the estrogen related receptor (ERR) signaling pathway (AID 1224819; note: nearly all actives have a fitted effect of over 50% in size)
In short: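 Luminescence readout (One-Glo, 30 min, RT) of ERR cell line after 18 h compound exposure at 37 C; cells seeded 2,000/well, pre-incubated 6 h, compounds pinned from DMSO stocks.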

[3] = qHTS assay to identify small molecule agonists of the estrogen related receptor (ERR) signaling pathway (AID 1224820)
In short: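 ERR reporter cells (NTP line) plated 2,000/well, incubated 6 h at 37 C/5% CO2, then pinned with compounds in DMSO and held 18 h at 37 C. One-Glo added; luminescence read after 30 min at room temperature.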

[4] = test system: estrogen-related receptor alpha (ERRalpha) with PGC-1alpha coactivator, human; test: qHTS assay to identify small molecule antagonists of the estrogen related receptor signaling pathway with the pleiotropic PPARgamma coactivator (PGC) (AID 1224821; calls by dose curve; note: nearly all actives have a fitted effect of over 50% in size)
In short: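 Cells engineered for PGC/ERR signalling (line from NTP) were plated 6 h at 37 C/5% CO2, then exposed to DMSO-dissolved compound for 18 h at 37 C. Luciferase activity was read by One-Glo luminescence after 30 min at room temperature.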

[5] = qHTS assay to identify small molecule antagonists of the estrogen related receptor signaling pathway with the pleiotropic PPARgamma coactivator (PGC) cell viability counter screen (AID 1224822;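 note: viability read after 17.5 h compound exposure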)
In short: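 PGC/ERR cells were plated at 2,000 per well and allowed 6 h to settle before compound addition. Following 17.5 h at 37 C, CellTiter-Fluor reagent was added and fluorescence was read 30 min later.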

[6] = qHTS assay to identify small molecule agonists of the estrogen related receptor signaling pathway with the pleiotropic PPARgamma coactivator (PGC) (AID 1224823)
In short: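 PGC/ERR reporter cells were seeded, rested 6 h at 37 C/5% CO2, then exposed to compounds in DMSO by pin transfer for 18 h at 37 C. Luciferase activity was read as luminescence after One-Glo reagent and 30 min at room temperature.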

Measured: Potency
Potency is the fitted concentration of half-maximal effect.

S=C(S)OC1CC2CC1C1CCCC21 (stereo not given)
inactive: all assays above

O=c1onc2cnc3ccccc3n12
inactive: all assays above

C[C@@H]1C(=O)NC2=Nc3cccc(Cl)c3CN21
inactive: all assays above

CS(=O)(=O)c1ccc(-n2nc(C(F)(F)F)cc2-c2ccc(F)cc2)cc1
inactive: all assays above

Nc1nc2ccc(Cl)cc2n2c(-c3ccccc3)nnc12
inactive: all assays above

CC(C)Cc1ccc([C@H](C)C(=O)O)cc1
inactive: all assays above

NCCCCN
inactive: all assays above

CC1CCN(CC[C@H]2CCCN2S(=O)(=O)c2cccc(O)c2)CC1
inactive: all assays above

CCCOC(=O)c1c(-c2ccccc2)nc(CC)c(C(=O)SCC)c1CCC
inactive: all assays above

NCCCCCCCCCCN
inactive: all assays above

CN(CCCOc1ccc(Cc2ccccc2)cc1)CCC(=O)O
inactive: all assays above

CCN1C(=O)C=CC1=O
inactive: all assays above

O=C1Cc2c([nH]c3ccc(Br)cc23)-c2ccccc2N1
active: [3] 2.98 µM | [6] 1.23 µM
inactive: all other assays above

CN1CC(O)C(O)C(O)C1CO (stereo not given)
inactive: all assays above

Nc1ccc(CCNc2ncnc3c2ncn3C2OC(CO)C(O)C2O)cc1 (stereo not given)
active: [6] 12.3 µM
inactive: all other assays above

CCCCS(=N)(=O)CCC(N)C(=O)O (stereo not given)
inactive: all assays above

COc1ccc(-c2cc3ncc(C)n3c(Nc3ncccc3C(N)=O)n2)cc1OC
active: [2] 2.87 µM | [4] 2.37 µM
inactive: all other assays above

Cc1ccc([N+](=O)[O-])cc1S(=O)(=O)N(C)C
inactive: all assays above

C[N+](C)(C)CCOP(=O)(O)OP(=O)([O-])OC[C@H]1O[C@@H](n2ccc(N)nc2=O)[C@H](O)C1O (stereo not given in full)
inactive: all assays above

Cc1nc(N=Nc2ccc(C(=O)O)cc2)c(COP(=O)(O)O)c(C=O)c1O
inactive: all assays above

N[C@H](C(=O)O)c1cc(O)cc(O)c1
inactive: all assays above

N[C@H](C(=O)O)[C@H]1C[C@@H]1C(=O)O
inactive: all assays above

O=S(=O)(c1cccc2c(I)cccc12)N1CCCNCC1
inactive: all assays above

CNc1ncnc2c1ncn2[C@H]1C[C@H](OP(=O)(O)O)[C@@H](COP(=O)(O)O)O1
inactive: all assays above

Nc1nc2c(ncn2[C@@H]2O[C@H](CO)[C@@H](O)[C@@H]2O)c(=O)[nH]1
inactive: all assays above

NC/C=C\C(=O)O
inactive: all assays above

CCCCCCCCCCCCCCSCC(=O)O
inactive: all assays above

O=C1OC(=O)C2C3CCC(O3)C12 (stereo not given)
inactive: all assays above

CC1(C)CCC2=C(O1)c1ccccc1C(=O)C2=O
active: [1] 16.8 µM | [2] 9.44 µM | [4] 13.3 µM | [5] 18.8 µM
inactive: [3] | [6]

N[C@@H](CCCC(=O)O)C(=O)O
inactive: all assays above

CCCCCCCCCCC/C=C\C(C)(C)/C=C\CCCC(=O)O
inactive: all assays above

COc1ccccc1N1CCN(CCCNc2c(C)c(=O)n(C)c(=O)n2C)CC1
inactive: all assays above

CS(=O)(=O)c1cccc(CNc2nc(Nc3ccc4c(c3)CCC(=O)N4)ncc2C(F)(F)F)c1
inactive: all assays above

NCCCCN=C(N)N
inactive: all assays above

Oc1ccc(Cn2cc[nH]c2=S)cc1
inactive: all assays above

C[C@@H](NCCc1ccc(O)cc1)[C@@H](O)c1ccc(O)cc1
inactive: all assays above

O=C(O)C1=CCCNC1
inactive: all assays above

C[C@H]1CC2C3CCC4=CC(=O)C=C[C@]4(C)[C@@]3(Cl)[C@@H](O)C[C@]2(C)[C@@]1(O)C(=O)CO (stereo not given in full)
inactive: all assays above

C=C(C)C1CC=C(C(=O)O)CC1 (stereo not given)
inactive: all assays above

N[C@@H](Cc1ccc(O)c(O)c1)C(=O)O
inactive: all assays above

CC(C)(Sc1ccc(CCN(CCCCC2CCCCC2)C(=O)NC2CCCCC2)cc1)C(=O)O
inactive: all assays above

C=CC(N)CCC(=O)O (stereo not given)
inactive: all assays above

O=c1c2ccccc2nc2n1CCc1c-2[nH]c2ccccc12
active: [3] 2.28 µM | [6] 13.3 µM
inactive: all other assays above

N[C@@H](Cn1ccc(=O)c(O)c1)C(=O)O
inactive: all assays above

c1ccc2nc(C3=NCCN3)ccc2c1
inactive: all assays above

N[C@H](C(=O)O)[C@H](O)C(=O)O
inactive: all assays above

Cc1ccc2c(c1)C(N1CCN(C)CC1)=Nc1cccnc1N2
inactive: all assays above

NS(=O)(=O)c1cccc2c1c([N+](=O)[O-])cc1nc(O)c(O)nc12
inactive: all assays above

CC[N+](CC)(CC)CC(=O)Nc1c(C)cccc1C
inactive: all assays above

COc1ccc(-c2ccc(N)[n+](CCCC(=O)O)n2)cc1
inactive: all assays above

NC(CCCP(=O)(O)O)C(=O)O (stereo not given)
inactive: all assays above

C#CCn1c(=O)c2c(ncn2C)n(C)c1=O
inactive: all assays above

O=C1NC(=O)/C(=C/c2ccc3c(c2)OC(F)(F)O3)S1
active: [3] 3.16 µM
inactive: all other assays above

CN(CC[C@@H](Oc1ccc(C(F)(F)F)cc1)c1ccccc1)CC(=O)O
inactive: all assays above

O=C(O)[C@H]1NCCC[C@H]1C(=O)O
inactive: all assays above

CC(C)NC[C@H](O)c1ccc(O)c(O)c1
inactive: all assays above

CSC(N)=NCCC[C@H](N)C(=O)O
inactive: all assays above

COc1ccc2c(c1)c(CC(=O)O)c(C)n2Cc1ccc(Cl)cc1
inactive: all assays above

O=C(O)CCC/C=C\C[C@@H]1[C@@H](/C=C/[C@H](O)C2Cc3ccccc3C2)[C@@H](F)C[C@@H]1O
inactive: all assays above

Nc1cc(Cl)c(NC2=NCCN2)c(Cl)c1
inactive: all assays above

Nc1ncnc2n[nH]c(Nc3ccc(F)cc3)c12
active: [6] 22.8 µM
inactive: all other assays above

Cc1cccc(-c2[nH]ncc2-c2ccc3ncccc3n2)n1
active: [2] 1.23 µM | [4] 1.44 µM
inactive: all other assays above

CCSC(=N)N
inactive: all assays above

CC(=O)O[C@H]1C[C@@H]2CC[C@@H]3[C@H](CC[C@@]4(C)[C@H]3C[C@H]([N+]3(C)CCCCC3)[C@@H]4OC(C)=O)[C@@]2(C)C[C@@H]1[N+]1(C)CCCCC1
inactive: all assays above

Cc1cccc(C(=O)NCN2CCN(c3ccccc3C#N)CC2)c1
inactive: all assays above
